# Sa RN4220 lethal = kills Staphylococcus aureus RN4220. actives 0.33% (n = 330,000). inhibition, % (no concentration beside the values). S. aureus RN4220 growth, OD600, 16 h; in the data active means inhibition above about 85%;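 further: plate controls were untreated cells for no effect and reference antibiotic for full effect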
# Mtb betalactam = beta-lactam sensitization of Mtb H37Rv | M. tuberculosis H37Rv growth with meropenem, percent inhibition | inhibition, % at 25 µM | actives 0.27% (n = 330,000) | AID 434955; call rule not given here;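 further: growth measured after seven days incubation then overnight dye step; 0% = bacteria only wells and 100% = bacteria with antibiotic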
# Sa ugtP lethal = compounds lethal to S. aureus RN4220 ugtP deletion mutant | OD600 growth, 16 h | growth inhibition, % (concentration not given with the values) | actives 0.54% (n = 330,000); in the data active means growth inhibition above about 68%;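 further: plate controls were untreated wells for no effect and antibiotic for full effect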
# Rv3671c inh = inhibitors of M. tuberculosis serine protease Rv3671c; inhibition, % at 5.96 µM; P9WHR9; actives 0.048% (n = 320,000); in the data active means inhibition above about 38%;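 further: extracellular domain of Rv3671c used as enzyme; 0% = enzyme with DMSO and 100% = no enzyme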
# Target sequence (P9WHR9 whole entry, looked up, the tested form may be a part): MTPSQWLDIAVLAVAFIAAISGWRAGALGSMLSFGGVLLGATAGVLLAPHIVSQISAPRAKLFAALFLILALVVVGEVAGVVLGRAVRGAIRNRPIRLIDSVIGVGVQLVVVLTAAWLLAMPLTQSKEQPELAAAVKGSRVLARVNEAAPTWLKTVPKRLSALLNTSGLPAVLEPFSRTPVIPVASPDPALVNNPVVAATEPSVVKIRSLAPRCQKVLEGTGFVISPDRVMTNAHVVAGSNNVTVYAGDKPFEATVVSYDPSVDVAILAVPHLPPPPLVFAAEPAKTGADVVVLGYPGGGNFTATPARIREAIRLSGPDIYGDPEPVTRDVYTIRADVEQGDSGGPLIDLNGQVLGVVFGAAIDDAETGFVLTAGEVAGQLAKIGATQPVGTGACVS
# Mtb hypoxia rep = Mtb hypoxia fluorescent reporter inhibition. M. tuberculosis hypoxia-regulated fluorescent reporter, fluorescence. fluorescence inhibition, % (no concentration beside the values). actives 0.1% (n = 300,000). AID 1159583; in the data active means fluorescence inhibition mostly above about 23%, no sharp cut-off; inactive means mostly below about 17%
# UGM FP inh = Mtb UDP-galactopyranose mutase inhibition; inhibition, % at 10 µM; AID 504406; actives 0.06% (n = 320,000); P9WIQ1; purified UGM, fluorescence polarization probe displacement; in the data active means inhibition above about 10%, passing the limit was not always enough
# * marks the source's active call; other numbers are inactive results; . = no result shown. Shown are actives, neighbours in structure and some others; about 0.68% of the full set was active somewhere.
SMILES,Sa RN4220 lethal,Mtb betalactam,Sa ugtP lethal,Rv3671c inh,Mtb hypoxia rep,UGM FP inh
Oc1ccc(F)c2cccnc12,23,100,12,5,7,3
Cc1cc(O)c(C=O)c2c1C(=O)Oc1c(CO)c(O)c3c(c1O2)C(O)OC3=O (stereo not given),.,-7,.,57*,.,4
CSc1ccc(Cl)c(C(=O)NCCOc2cc(C(C)C)ccc2C)c1,96*,-1,97*,-7,6,3
CCCOC(=O)c1ccc(-[n+]2c(-c3ccccc3)cc(-c3ccccc3)cc2-c2ccccc2)cc1,101*,100,100*,0,.,4
COC(=O)C1=C(c2ccc(S(C)(=O)=O)cc2)CC2CCC1N2C (stereo not given),4,.,0,.,6,.
COc1ccc(C=C2NC(=S)NC2=O)cc1,-3,.,1,.,19,.
CCCCC(=O)NC(=S)Nc1ccc(S(=O)(=O)N2CCCC2)cc1,5,6,94*,-2,13,-1
CCOC(=O)c1oc2ccc(CNC3CCCCC3)c(Cl)c2c1C,-2,10,82*,3,10,-1
CN(C)N=Cc1cc([N+](=O)[O-])ccc1O,71,.,55,.,1,.
COc1cc(Br)c(/C=C/c2ccc3cccc(O)c3n2)cc1OC,0,50,4,3,14,-1
Cc1c(CCOC(=O)C23CC4(C)CC(C)(CC(C)(C4)C2)C3)sc[n+]1CC(=O)c1ccccc1,98*,2,100*,-14,5,2
NC(=O)C1CC2(CC(c3cccc(NC(=O)CC(c4ccccc4)c4ccccc4)c3)=NO2)CN1C(=O)C1CCC(=O)N1 (stereo not given),1,.,-3,.,-9,.
COc1ccc(C(=O)/C=C2\Sc3ccccc3N2C)cc1,7,3,7,-2,4,1
Cc1ccc(-c2c(C(=O)NN=Cc3sccc3C)nnn2-c2nonc2N)cc1,94*,.,84,.,-1,.
O=C(NNC(=S)NC1CCCCC1)c1sc2ccccc2c1Cl,-7,6,44,10,11,1
O=C(Nc1cccnc1)OCc1ccccc1,-4,-2,-4,-2,-3,2
COc1cc(/C=C2\SC(=S)N(NS(=O)(=O)c3ccccc3)C2=O)ccc1O,57,-4,31,-79,11,-8
C=C1C(=O)O[C@@]23C1CCC(C)C2CC[C@@]1(C)OC31 (stereo not given in full),7,.,0,.,25,.
N=c1c2c(n(Cc3ccc([N+](=O)[O-])cc3)c3c1CCC3)CCCC2,0,-1,8,5,11,2
COCCN1C(=O)NC(c2cccc(C(F)(F)F)c2)C(C(=O)OC)C1C (stereo not given),6,.,14,.,9,.
CSc1ncccc1C(=O)OCC(=O)c1ccc[nH]1,1,-8,1,-3,22*,0
O=C(O)CC(C(=O)O)N1C(=O)/C(=C/c2ccc(-c3nc4ccccc4s3)o2)SC1=S (stereo not given),-1,-11,-11,11,19,0
O=C(OCCN1C(=O)c2cccc3c(N4CCOCC4)ccc(c23)C1=O)c1ccc(Cl)cc1Cl,1,84,-1,-33,9,23*
CN(C)C1C(=O)C(C(N)=O)=C(O)[C@@]2(O)C(=O)C3=C(O)c4c(O)ccc(Cl)c4C(O)C3CC12 (stereo not given in full),100*,.,99*,.,.,.
OC(c1ccc(F)cc1)(c1ccc(F)cc1)C1CCCN1 (stereo not given),-2,.,-8,.,3,.
SMILES,Sa RN4220 lethal,Mtb betalactam,Sa ugtP lethal,Rv3671c inh,Mtb hypoxia rep,UGM FP inh
COc1ccc(CCNC(=O)c2cc3c(=O)n4ccccc4nc3n(Cc3ccco3)c2=N)cc1OC,2,9,-1,1,39*,-2
Brc1ccc(/C=N/c2nc3ccccc3n2CCN2CCOCC2)cc1,.,0,.,11,.,17*
CCCCC(NC(=O)Cc1c(C)c2cc3c(-c4ccccc4)coc3c(C)c2oc1=O)C(=O)O (stereo not given),98*,-5,100*,-15,-4,1
COC(=O)c1ccc(C(NC(=O)c2ccco2)[C@]2(C)CC2C2CCCCC2)cc1 (stereo not given in full),3,.,1,.,-2,.
COc1ccc(CNc2nc3ccccc3n2C)c(OC)c1,8,20,-4,4,7,4
COc1ccc(-[n+]2c(C)cc(/C=C3\Sc4ccccc4N3C)cc2C)cc1,100*,100,100*,-10,.,-7
COc1ccc(C(=O)Nc2nc(C)c3cc4c(cc3n2)OCO4)cc1,-2,7,-3,-6,38*,0
O=C(CCl)N(c1ccccc1)c1c[nH]c2ccccc12,91,100,90*,-3,.,0
Nc1ccc(C2(c3ccc(N)cc3)c3ccccc3-c3ccccc32)cc1,3,-6,-1,-2,50*,6
CC(C)Cc1nc(N2CCCCC2)c(C#N)c2c1CCC2,2,9,86*,-1,.,0
O=C1C=C(c2ccc(-c3ccccc3)c(F)c2)CC(c2ccc(Cl)cc2)C1 (stereo not given),-7,.,-3,.,-2,.
NC1=C(Br)C(=O)c2ccccc2C1=O,77,90,95*,-45,16,-3
O=C1C=C(c2ccc3c(c2)OCO3)CC(c2ccc3c(c2)OCO3)C1 (stereo not given),4,.,9,.,6,.
Cc1ccc(CON=CC2=C(Cl)c3ccccc3CC2)cc1,-6,.,95*,.,.,.
FC(F)Sc1ccc(NC(=S)NC(c2ccccc2)c2ccccc2)cc1,99*,54,100*,-195,8,-2
CN(C)C(=O)C(=Cc1cccc(Oc2ccccc2)c1)NC(=O)c1ccccc1,-3,.,-8,.,2,.
NC(=O)CNC(=O)C1CC2(CC(c3ccc(Cl)cc3)=NO2)CN1C(=O)c1ccc(Br)cc1 (stereo not given),3,.,-1,.,9,.
O=C(Nc1ccc(OC(F)(F)F)cc1)Nc1cccc([N+](=O)[O-])c1,100*,99,100*,-174,1,-3
CN(N=Cc1ccc(Cl)cc1Cl)c1ncc(Cl)cc1C(F)(F)F,-1,.,54,.,0,.
CCOc1ccc(/C=C/[N+](=O)[O-])c2ccccc12,96*,100,95*,2,19,0
O=C(Oc1ccc(OC(=O)c2ccncc2)cc1)c1ccncc1,0,12,-8,1,37*,-4

# Source: PubChem BioAssay (several laboratories)
